This is an account of results in PubChem BioAssay (NCATS).

Molecules are shown by their SMILES. Records with an inconclusive call do not appear. Calls of active or inactive are those of the source. Calls come from the whole dose curve; as a rule, active = well fitted curve in the direction sought with a large enough effect; inconclusive = small, poorly fitted or top-dose-only effect, or another doubt; inactive = no such curve, though single readings can be large; an effect the other way counts as inactive or inconclusive.

The subject of experiment [1] is Zika virus NS2B-NS3 protease. In words: Primary screen GU AMC qHTS for Zika virus inhibitors (AID 1347154). Note: nearly all actives have a fitted effect of over 70% in size. Note: potency is the fitted concentration of half-maximal effect. The settings on record: Zika NS2B-NS3 unlinked protease, AMC fluorogenic substrate; series mostly up to 54.1 µM. In outline:
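Unlinked Zika NS2B hydrophilic domain/NS3 protease domain noncovalent complex (25 nM final) in 10 mM Tris-HCl pH 8.0, 0.01% Tween 20, with AMC peptide substrate. Fluorescence (ex 340, em 450 nm) change over 15 min, room temperature; percent inhibition fitted to 4-parameter Hill equation.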
Background: Quantitative high-throughput screening tests each substance at several concentrations.

The subject of experiment [2] is Zika virus NS2B-NS3 protease (linked construct). Kind of experiment: Confirmatory screen NINDS AMC qHTS for Zika virus inhibitors (AID 1347152). Note: potency is the fitted concentration of half-maximal effect; nearly all actives have a fitted effect of over 70% in size. The settings on record: Purified linked NS2B-NS3, AMC substrate fluorescence; series mostly up to 56.6 µM. The gist of the method:
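In this dose-response qHTS, AMC release from 10 microM Bz-Nle-KRR-AMC by 1 nM linked protease is measured over 15 minutes (about 20% conversion) at pH 8.0. Percent inhibition is fitted to a 4-parameter Hill curve.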

The next experiment has as its target Furin (Homo sapiens) (UniProt P09958). In words: Furin counterscreen qHTS for Zika virus inhibitors (AID 1347149). Note: potency is the fitted concentration of half-maximal effect; nearly all actives have a fitted effect of over 70% in size. The settings on record: furin enzymatic counterscreen, fluorogenic substrate; series mostly up to 114 µM. The gist of the method:
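Counterscreen measures cleavage of 2 microM BOC-RVRR-AMC, below its ~15 microM Km, by 5 nM full-length human furin at pH 7.0 after a 15-min compound preincubation. Inhibition derives from the 15-min fluorescence increase at 37C.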
(Counterscreens check selectivity or assay interference.)

In experiment [3] the test system is Zika virus NS2B-NS3 protease (unlinked complex). In words: Confirmatory screen GU AMC qHTS for Zika virus inhibitors (AID 1347153). Note: potency is the fitted concentration of half-maximal effect; nearly all actives have a fitted effect of over 70% in size. The settings on record: Recombinant NS2B-NS3 protease, AMC substrate fluorescence; series mostly up to 57.1 µM. In outline:
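Unlinked enzyme 25 nM, Tris pH 8.0/0.01% Tween 20; cpd 15 min RT, dark; + AMC substrate 10 µM (Km 18.3 µM); 340/450 nm read at t0 and 15 min; % inhibition → 4-param fit.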

The target of experiment [4] is N-terminal Xaa-Pro-Lys N-methyltransferase 1 (Homo sapiens) (UniProt Q9BV86). Kind of experiment: qHTS Assay for Inhibitors of N-terminal methyltransferase 1 (NTMT1): LOPAC validation of the NTMT1 SAHH-coupled ThioGlo3 Assay (AID 1347143). The settings on record: recombinant NTMT1, SAHH-coupled ThioGlo3 fluorescence; series mostly up to 114 µM. In outline:
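In this qHTS pilot against the LOPAC set, 125nM NTMT1 met compounds tested at multiple concentrations, and fluorescence was normalized to background.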

Experiment [5] relates to Zika virus NS2B-NS3 protease (unlinked). In words: Optimization of GU AMC qHTS for Zika virus inhibitors: Unlinked NS2B-NS3 protease assay (AID 1347151). Note: nearly all actives have a fitted effect of over 80% in size. The settings on record: recombinant ZIKV NS2B-NS3 protease, fluorogenic AMC substrate; series mostly up to 52.5 µM. In outline:
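Percent inhibition is derived from the 15-min change in AMC fluorescence, normalized against no-inhibitor and no-enzyme controls, then fitted to a 4-parameter Hill curve. Aprotinin was the intraplate control.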

Furin (Homo sapiens), sequence (P09958 whole entry, looked up): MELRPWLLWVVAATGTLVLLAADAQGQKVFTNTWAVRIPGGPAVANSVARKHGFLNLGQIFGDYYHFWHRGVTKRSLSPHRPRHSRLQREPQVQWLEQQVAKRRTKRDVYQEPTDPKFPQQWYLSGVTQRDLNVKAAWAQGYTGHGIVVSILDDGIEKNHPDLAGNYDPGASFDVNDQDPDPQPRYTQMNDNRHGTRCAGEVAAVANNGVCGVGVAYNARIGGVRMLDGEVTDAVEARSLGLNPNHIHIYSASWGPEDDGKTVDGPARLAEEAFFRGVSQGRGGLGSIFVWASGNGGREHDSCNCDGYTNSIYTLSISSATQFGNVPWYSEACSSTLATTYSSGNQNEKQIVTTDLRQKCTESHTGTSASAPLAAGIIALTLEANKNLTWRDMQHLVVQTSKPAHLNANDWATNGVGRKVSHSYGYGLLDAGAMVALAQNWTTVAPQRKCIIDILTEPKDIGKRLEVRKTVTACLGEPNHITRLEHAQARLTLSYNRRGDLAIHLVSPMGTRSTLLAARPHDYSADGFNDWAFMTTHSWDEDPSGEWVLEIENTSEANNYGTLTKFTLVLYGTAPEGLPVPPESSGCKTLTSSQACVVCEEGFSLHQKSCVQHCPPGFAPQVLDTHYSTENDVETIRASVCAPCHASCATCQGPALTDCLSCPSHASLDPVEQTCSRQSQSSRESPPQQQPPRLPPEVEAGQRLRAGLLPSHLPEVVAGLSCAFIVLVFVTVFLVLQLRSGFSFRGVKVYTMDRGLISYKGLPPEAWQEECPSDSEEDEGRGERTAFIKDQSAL
N-terminal Xaa-Pro-Lys N-methyltransferase 1 (Homo sapiens), sequence (Q9BV86 whole entry, looked up): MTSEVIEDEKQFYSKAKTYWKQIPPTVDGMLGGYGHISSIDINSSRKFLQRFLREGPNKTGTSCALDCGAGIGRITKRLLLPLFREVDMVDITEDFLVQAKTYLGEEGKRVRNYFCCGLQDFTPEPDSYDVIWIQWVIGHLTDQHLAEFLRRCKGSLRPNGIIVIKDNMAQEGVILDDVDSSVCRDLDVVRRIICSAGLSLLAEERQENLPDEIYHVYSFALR

Regarding `Nc1ccc(C(=O)N2CC3CC(CN(Cc4ccccc4)C3)C2)cc1`, the Potency entry in experiment [1] is “inactive”.
For the compound `CCOC(=O)Cn1cccc1-c1nc(-c2ccc(OC)cc2)c(-c2ccc(OC)cc2)s1`, the Potency in experiment [2] was 24.1 µM (active).
Take `COc1ccc(-n2nc(CCC(=O)N(C)O)cc2-c2ccc(Cl)cc2)cc1`: the Potency result in experiment [1] was “inactive”.
Same read-out and setting: next, `O=C(O)Cc1ccc(OCCNC[C@H](O)c2ccccc2)cc1`: “inactive”.
For the compound `O=C(Nc1ccc(S(=O)(=O)N2CCOCC2)cc1)c1cc(Cl)ccc1NS(=O)(=O)c1ccc(Cl)s1`, the Potency is 21.5 µM (active) with Furin (Homo sapiens), 17.1 µM (active) in experiment [2], 17.1 µM (active) in experiment [3] and 14.4 µM (active) in experiment [1].
Regarding `NC(N)=NCCCCN=C(N)N`, the Potency entry in experiment [4], in experiment [5] and in experiment [1] was “inactive” each time.
With `CCCOc1ccc2c(c1)CC[C@@H]1[C@@H]2CC[C@]2(C)C(OC)CC[C@@H]12` (stereo partly specified), in experiment [1], the Potency entry is “inactive”.
On to `CC(=O)Oc1ccc(C2(c3ccc(OC(C)=O)cc3)Oc3ccccc3NC2=O)cc1`, for which the Potency entry in experiment [1] was “inactive”.
Still for that read-out and setting: the same measure for `CCCCC(O)/C=C(C)/C=C/C=C/C(=O)N1CCCC1=O` (stereo unspecified): “inactive”; for `CCN(CC)CCOc1ccc(/C(=C(\Cl)c2ccccc2)c2ccccc2)cc1`: “inactive”.
On to `CCC(=O)O[C@H]1[C@H](O[C@@H]2[C@@H](C)[C@H](O[C@H]3C[C@@](C)(OC)[C@@H](O)[C@H](C)O3)[C@@H](C)C(=O)O[C@H](CC)[C@@](C)(O)[C@H](O)[C@@H](C)C(=O)[C@H](C)C[C@@]2(C)O)O[C@H](C)C[C@@H]1N(C)C`, for which the Potency with Furin (Homo sapiens) was 34.1 µM (active); in experiment [2], 13.6 µM (active); in experiment [3], 19.2 µM (active).
As for `Clc1ccc2c(c1)N=C(N1CCNCC1)c1ccccc1N2`, the Potency result in experiment [4], in experiment [5] and in experiment [1] was “inactive” throughout.
